Assay results published in paper PMC4336329 (PLoS ONE, 2015).
In all, about 310,000 compounds went through this assay and about 14,000 (4.5%) showed an effect of 50% or more. Effects have a minus sign here. This excerpt belongs to a sample that is enriched for strong results.

What follows are compounds tested against human ether-à-go-go-related gene (hERG) potassium channel (human, UniProt Q12809) (assay: primary screen, population patch clamp on CHO cells stably expressing hERG; higher = less effect of the substance).
Sequence of human ether-à-go-go-related gene (hERG) potassium channel (Q12809 whole entry, looked up): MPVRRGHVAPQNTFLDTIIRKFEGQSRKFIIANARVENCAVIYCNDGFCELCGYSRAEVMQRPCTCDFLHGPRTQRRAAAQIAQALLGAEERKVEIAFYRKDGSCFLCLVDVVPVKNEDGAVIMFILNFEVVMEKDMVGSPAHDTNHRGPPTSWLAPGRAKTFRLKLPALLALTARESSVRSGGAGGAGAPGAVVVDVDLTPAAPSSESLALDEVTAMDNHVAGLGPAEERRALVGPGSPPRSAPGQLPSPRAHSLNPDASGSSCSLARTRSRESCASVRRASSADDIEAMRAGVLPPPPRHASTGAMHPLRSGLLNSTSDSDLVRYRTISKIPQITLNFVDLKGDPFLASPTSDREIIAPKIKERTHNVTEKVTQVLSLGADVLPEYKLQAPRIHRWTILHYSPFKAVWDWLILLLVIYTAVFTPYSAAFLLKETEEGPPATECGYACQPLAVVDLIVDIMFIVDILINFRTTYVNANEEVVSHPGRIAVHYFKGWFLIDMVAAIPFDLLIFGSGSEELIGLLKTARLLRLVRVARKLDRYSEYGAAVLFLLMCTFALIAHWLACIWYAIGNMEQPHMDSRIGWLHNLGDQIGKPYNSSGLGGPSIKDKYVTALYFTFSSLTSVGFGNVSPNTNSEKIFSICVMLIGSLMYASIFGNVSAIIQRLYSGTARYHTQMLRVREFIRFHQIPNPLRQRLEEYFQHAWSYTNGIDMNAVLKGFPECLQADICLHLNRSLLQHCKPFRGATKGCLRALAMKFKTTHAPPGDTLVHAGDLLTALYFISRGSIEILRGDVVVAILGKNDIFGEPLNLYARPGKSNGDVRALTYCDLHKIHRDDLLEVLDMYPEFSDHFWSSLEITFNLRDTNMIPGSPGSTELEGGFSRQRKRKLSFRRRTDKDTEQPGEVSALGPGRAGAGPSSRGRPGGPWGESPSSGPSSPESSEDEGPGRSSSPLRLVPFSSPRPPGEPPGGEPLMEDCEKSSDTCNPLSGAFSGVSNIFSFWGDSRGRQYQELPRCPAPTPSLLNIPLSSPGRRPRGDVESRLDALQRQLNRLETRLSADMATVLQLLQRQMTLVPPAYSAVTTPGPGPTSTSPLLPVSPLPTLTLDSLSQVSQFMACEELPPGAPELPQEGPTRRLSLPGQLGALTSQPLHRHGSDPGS
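Note: peak tail current of the secondary pulse compared with the same well before compound.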

Structure (SMILES)	hERG current change (%, negative = inhibition) at 10uM
C=CCNc1sc(C(=O)C(C)(C)C)c(N)c1C#N	5.11%
Cc1nonc1OC(C)CNc1ccc([N+](=O)[O-])cc1 (stereo not drawn)	-58.7%
CCCCC1=CC2=CC(=O)C(C)(OC(=O)CC)C(=O)C2=CN1Cc1ccccc1 (stereo not drawn)	-42.9%
Cc1ccc(Cl)cc1NC(=O)COC(=O)C1CCCC1	-75.8%
Cc1ccsc1C(=O)C1CCCN(Cc2cn(C)nc2-c2ccccc2)C1 (stereo not drawn)	-32.1%
O=C(C1=C[C@@H](C2CCCCC2)C[C@@H](OCc2ccc(CO)cc2)O1)N1CCN(Cc2ccccc2)CC1	-25.4%
COc1cccc(CC(=O)Nc2ccccc2N2CCCC2)c1	-5.39%
O=C(O)c1cc(-c2ccccc2)n(-c2ccc(Cl)cc2Cl)n1	21.5%
COc1cccc(NC(=O)CCC(=O)Nc2cccc(OC)c2)c1	10.5%
Cc1c(C)c2ccc(OCC(=O)N3CCN(c4ccc(F)cc4)CC3)c(C)c2oc1=O	2.26%
CCOc1ccc(S(=O)(=O)N(CC)CC)cc1NC(=O)c1ccc(N2CCCC2=O)cc1	18.2%
COc1ccc(NC(=O)CSc2nnc(-c3cccs3)n2N)c(OC)c1	0.565%
Cc1cc(NC(=O)c2cccc(S(=O)(=O)N3CCCCCC3)c2)n(-c2ccccn2)n1	13.4%
COc1ccc(N2CCN(CC(O)c3c[nH]c4ccc(OC)cc34)CC2C)cc1 (stereo not drawn)	-68.1%
c1ccc(-c2nn[nH]n2)nc1	9.49%
O=C(O)C(=O)O.c1ccc(-c2ccccc2OCCCN2CCCCC2)cc1	-74.6%
Cc1cccc(OCCCC(=O)Nc2ccc(N(C)C)cc2)c1	-5.54%
O=C(NCCC1CCCCN1S(=O)(=O)c1cccs1)C(=O)Nc1ccccc1 (stereo not drawn)	-10.1%
CC(C)c1nnc(NC(=O)CC(C)c2ccccc2)s1 (stereo not drawn)	1.39%

Structure (SMILES)	hERG current change (%, negative = inhibition) at 10uM
O=C(CCSc1ccccc1)N1CCCC1	10.9%
CC(C)c1ccc(N(C(=O)c2csnn2)C(C(=O)NC2CCCC2)c2ccncc2)cc1 (stereo not drawn)	-57.8%
CCc1cccc(NC(=O)COC(=O)c2cc([N+](=O)[O-])ccc2N2CCOCC2)c1	-7.99%
COCCN(CC(=O)NC1CCCCC1)C(=O)CCCC(=O)Nc1ccccn1	10%
Cc1cc(C)c(NC(=O)NC(=O)c2ccc(F)cc2)c(C)n1	-0.738%
CC(C)c1nc2c(s1)CCc1onc(-c3cccc([N+](=O)[O-])c3)c1-2	16.4%
COc1ccc(-n2nc(C(=O)NCC(=O)NCc3ccccc3OC)c3ccccc3c2=O)c(OC)c1	7.07%
CC(/C=N/NC(=O)c1ccc(Cn2cc([N+](=O)[O-])cn2)o1)=C\c1ccccc1	-5.3%
Cc1sc2ncnc(N3CCC(C(=O)NNC(=O)COc4ccc(Br)cc4)CC3)c2c1C	-68.5%
CCOc1cccc(OCCn2cnc3ccccc3c2=O)c1	5.84%
CCOc1ccccc1C(=O)Nc1cc(C(=O)NCC(C)C)ccc1Cl	12%
CCN(CC)S(=O)(=O)c1cccc(-c2nnc(SCc3nnc(-c4cccs4)o3)n2N)c1	-44.3%
Cc1csc(NC(=O)CSc2nnc(-c3ccoc3C)n2C(C)c2ccccc2)n1 (stereo not drawn)	-74.1%
O=C(CCN1CCN(c2ccccc2)CC1)Nc1nccs1	-9.77%
O=C(CN1CCC(n2nnc3cc(C(F)(F)F)ccc32)CC1)Nc1ccc2c(c1)CCC2	1.83%
CCOC(=O)c1ccc(NC(=O)CC2C(=O)N(c3ccccc3)C(=O)N2CCCOC)cc1 (stereo not drawn)	-4.49%
CC(=O)N1CCc2cc(S(=O)(=O)NC(Cc3ccccc3)C(=O)NCCN3CCCCC3C)ccc21 (stereo not drawn)	5.72%
CCOC(=O)c1ccc(NC(=O)Nc2ccc3c(c2)OCCO3)cc1	10.6%
CN(Cc1ccccn1)C(=O)C1CCC(=O)N(Cc2cccc(C(F)(F)F)c2)C1 (stereo not drawn)	-15.7%

Structure (SMILES)	hERG current change (%, negative = inhibition) at 10uM
Cc1ccc2oc(=O)c3cc(C(=O)N4CCN(C(=O)c5ccco5)CC4)sc3c2c1	-21.5%
COCCN(CCOC)C(=O)C1CCN(c2ccc(S(=O)(=O)N3CCOCC3)cc2[N+](=O)[O-])CC1	-35.5%
CNC(=S)N/N=C/c1cc(C)ccc1C	20.7%
Cc1sc2nc(CN3CCOCC3)nc(Oc3ccc(NC(=O)c4ccco4)cc3)c2c1C	-38.9%
CCC1C(=O)NCCN1C(=O)c1cccc(OC2CCN(S(=O)(=O)N(C)C)CC2)c1 (stereo not drawn)	14%
COc1ccccc1N1CCN(Cc2cccc(OC)c2OC)CC1	-12.5%
Cc1ccnc(SC2CC(=O)N(c3ccc([N+](=O)[O-])cc3)C2=O)n1 (stereo not drawn)	-26.8%
CN(C)C(=O)c1ccc(NC(=O)c2ccccc2Sc2ccccc2C#N)cc1	1.57%
CCOC(=O)C1CCN(C(C)C(=O)c2c[nH]c3ccccc23)CC1 (stereo not drawn)	-42.2%
CC(=O)c1ccc(OCC(=O)Nc2ccccc2N2CCCC2)cc1	-2.74%
O=[N+]([O-])c1ccc(O)c(NC(=S)Nc2ccccc2)c1	23.9%
O=C(NCCc1ccc(Cl)cc1)C1CCCN(c2ncnc3c2nc2n3CCCCC2)C1 (stereo not drawn)	-57.2%
NC(=O)c1ccc(NC(=O)CSc2nc3ccccc3c(=O)n2CCCN2CCOCC2)cc1	-5.06%
O=P(O)(O)O.c1ccc(CSCCc2ccncc2)cc1	-5.48%
Cc1cc(S(=O)(=O)NCCN2CCOCC2)ccc1Cl	21.3%
CC(=O)c1cccc(NC(=O)CCN2C(=O)C3CC=CCC3C2=O)c1 (stereo not drawn)	5.49%
O=C(Nc1ccccc1Oc1cccnc1)C1CCCN(Cc2cccc(Cl)c2)C1 (stereo not drawn)	-30.2%
c1ccc(CC(Nc2ccccn2)c2ccccc2)cc1 (stereo not drawn)	-52.8%
O=C(c1cc2ccccc2o1)N1CCN(c2cccc(Cl)c2)CC1	-16.3%
